Screening results deposited in PubChem by several laboratories.
MRP-1 activ = MRP-1 activation. viability increase, % at 10 µM. 140,000 compounds, 0.61% hits. H69AR cells + doxorubicin, viability rescue, CellTiter-Glo. AID 799;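 active = viability gain under doxorubicin at or above a set limit, the compound median plus 3 SD, cut at about 4.7% in these data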;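 note: MRP-1 overexpressing cells given doxorubicin 25 µM after compound pretreatment; 18-22 h compound pretreatment then 72 h with doxorubicin before readout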
Cav3 T inh = human Cav3.2 channel inhibition, primary screen. O95180. Cav3.2-expressing cells, Fluo-4 calcium fluorescence FDSS; hits give low values. B-score at 10 µM. 100,000 compounds, 4% hits;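 active = single-dose well whose peak fluorescence ratio is a statistical outlier from its plate by either plate-standardised score or position-corrected B-score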
CD11b adhes enh = enhancers of human CD11b/CD18 binding to fibrinogen. K562 CD11b/CD18 adhesion to fibrinogen, ATPlite luminescence. activation, % at 10 µM. 93,000 compounds, 0.07% hits;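 active = 10 µM primary screen giving 50% or more activity, confirmed by 40% or more on retest at that dose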
Target sequence (P05107 whole entry, looked up, other chains not shown): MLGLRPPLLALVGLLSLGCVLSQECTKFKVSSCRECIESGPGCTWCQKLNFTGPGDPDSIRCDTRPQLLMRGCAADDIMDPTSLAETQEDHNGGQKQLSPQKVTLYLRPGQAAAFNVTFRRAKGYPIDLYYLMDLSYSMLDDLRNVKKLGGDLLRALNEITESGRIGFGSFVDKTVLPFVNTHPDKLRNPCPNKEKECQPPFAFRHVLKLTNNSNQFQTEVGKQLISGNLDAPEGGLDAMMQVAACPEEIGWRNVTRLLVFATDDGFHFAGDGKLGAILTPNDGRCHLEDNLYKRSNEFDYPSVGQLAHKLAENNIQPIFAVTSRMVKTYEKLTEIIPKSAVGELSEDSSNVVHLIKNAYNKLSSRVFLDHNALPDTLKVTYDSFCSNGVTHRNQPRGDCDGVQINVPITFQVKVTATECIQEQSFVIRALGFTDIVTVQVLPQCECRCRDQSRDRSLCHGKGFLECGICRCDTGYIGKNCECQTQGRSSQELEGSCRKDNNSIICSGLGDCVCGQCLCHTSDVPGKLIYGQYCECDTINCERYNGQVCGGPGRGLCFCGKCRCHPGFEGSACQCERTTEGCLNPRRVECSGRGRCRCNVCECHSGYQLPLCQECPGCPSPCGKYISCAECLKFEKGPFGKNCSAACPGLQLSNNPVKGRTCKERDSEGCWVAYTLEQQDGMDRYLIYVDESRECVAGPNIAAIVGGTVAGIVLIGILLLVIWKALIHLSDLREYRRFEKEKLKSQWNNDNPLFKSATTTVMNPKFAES
PTK2B oligo ant = blocks oligomerization of human Pyk2 in cells | Q14289 | Q293 cells, Pyk2 FERM NanoBiT luminescence; hits give low values | z-score (the deposit names both 25 µM and 10 µM) | 99,000 compounds, 0.83% hits;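 active = Z-score of -3 or lower, scaled per plate to the spread of control and sample wells; inactive = z-score above -3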;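 note: negative z-score means lost luminescence so less FERM oligomerization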
Mac1 fbg inh = blocks human CD11b/CD18 adhesion to fibrinogen. K562 CD11b/CD18 adhesion to fibrinogen, ATPlite luminescence; Mn2+ added to activate the integrin. inhibition, % at 10 µM. 93,000 compounds, 0.54% hits. AID 1497;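 active = primary inhibition of 50% or more at 10 µM, then 40% or more on retest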
MRP resist rev = reverses drug resistance mediated by MRP. differential viability (reversal), % at 10 µM. 85,000 compounds, 0.04% hits. AID 602. H69AR cells + 2 uM doxorubicin, CellTiter-Glo, 72 h;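 active = viability drop by adding the cancer drug above about 55%, with treated viability meeting a 40% cutoff, limit read from the data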;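 note: larger differential means the compound sensitizes cells more to doxorubicin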
Numbers stand for hits; – = inactive; · = not tested or not shown. An excerpt weighted towards active compounds, which were near 4.1% of everything screened.

SMILES	MRP-1 activ	Cav3 T inh	CD11b adhes enh	PTK2B oligo ant	Mac1 fbg inh	MRP resist rev
Cc1ccc(-c2noc(CSc3nnc(Cc4cccs4)n3-c3ccccc3)n2)cc1	–	-7.6	–	·	–	–
CC(C)C(=O)NC(c1ccco1)c1c(O)ccc2ccccc12 (stereo unspecified)	–	–	–	–	–	·
COc1ccc(C(=O)NCCn2ccc3ccccc32)c(OC)c1	–	–	–	–	–	–
COc1ccc(NC(=S)NC(NC(=O)c2ccccc2Cl)C(Cl)(Cl)Cl)c([N+](=O)[O-])c1 (stereo unspecified)	–	–	–	–	–	–
Cc1ccc(-c2nc(=S)c3c(n2CCN2CCOCC2)CC(C)(C)OC3)cc1	–	–	–	–	–	–
Cc1ccc(S(=O)(=O)N(C)C)cc1NC(=S)NNC(=O)C1CC1	–	·	·	·	·	·
CCOc1ccc(S(=O)(=O)N/N=C2/CC(c3ccccc3)Oc3ccccc32)cc1 (stereo unspecified)	–	-7.13	–	–	–	·
CCCCC(=O)NC(c1cccc([N+](=O)[O-])c1)c1c(OC(C)=O)ccc2ccccc12 (stereo unspecified)	–	-7.7	·	-4.3	·	–
COC(=O)c1c(NC(=S)Nc2ccc(F)cc2[N+](=O)[O-])sc2c1CCCCC2	–	·	–	·	86	·
Cc1cc(C)c2oc(-c3ccc(C)c(NC(=S)NC(=O)c4cccs4)c3)nc2c1	–	–	·	-3.67	·	·
COc1ccc(NC(=O)C2CCCN2S(=O)(=O)c2ccc3c(c2)CCC(=O)N3)cc1Cl (stereo unspecified)	–	–	–	·	–	–
COc1cccc(NC(=O)Cc2cn(C)c3ccccc23)c1	–	-4.5	–	–	–	–
O=C(NC1(C(F)(F)F)NC(=O)N(Cc2ccco2)C1=O)c1cccs1 (stereo unspecified)	–	–	–	–	–	–
O=C(Cn1nc(Cl)nc1Cl)Nc1ccccc1	–	–	–	–	–	–
Cc1nnc(NC(=O)c2ccccc2Br)s1	6.0	–	–	–	–	–
O=C(N/N=C/c1ccccc1Br)c1ccc(CSc2cccc3cccnc23)cc1	–	-5.22	–	–	–	–
COc1ccc(S(=O)(=O)Nc2cc(C)c(O)c(S(=O)(=O)c3ccccc3)c2)cc1	–	-5.1	–	–	–	–
CCNC(=S)Nc1ccc2cn[nH]c2c1	–	·	·	·	·	·
O=C(COC(=O)CCCc1c[nH]c2ccccc12)Nc1ccc2c(c1)OCO2	–	–	–	–	–	–
O=C(CCC1COc2ccccc2O1)Nc1ccc(Cl)cn1 (stereo unspecified)	–	-5.9	–	–	–	–
COc1ccc(CNC(=O)CN(CC2CCCO2)C(=O)CNS(=O)(=O)c2ccc(F)cc2)cc1 (stereo unspecified)	–	-6.18	–	–	–	–
O=C(Nc1ccccc1)c1ccc(S(=O)(=O)N2CCCCC2)cc1	–	–	·	·	·	·
CCC(C)(C(=O)NC1CCCCC1)N(Cc1cccs1)C(=O)Cc1cccs1 (stereo unspecified)	–	-7.69	–	–	–	–
O=c1[nH]c(=O)n(Cc2ccco2)c2c1C(C(F)(F)F)(C(F)(F)F)N=C(Cc1ccccc1)N2	–	–	·	-3.7	·	–
NNC(=O)CN1C(c2ccc(Cl)cc2)=Nc2ccc(Br)cc2C1c1ccccc1 (stereo unspecified)	–	-9.9	–	-3.4	–	·
SMILES	MRP-1 activ	Cav3 T inh	CD11b adhes enh	PTK2B oligo ant	Mac1 fbg inh	MRP resist rev
COc1ccccc1N1CC(C)C(=O)NC1=S (stereo unspecified)	–	·	·	·	·	·
Cc1ccc(C(c2nnnn2CS(=O)(=O)c2ccc(C)cc2)N2CCN(c3ncccn3)CC2)cc1 (stereo unspecified)	11	–	·	–	·	–
CCN(CC)C(=O)C1CC(c2ccc(OC)cc2)=NO1 (stereo unspecified)	–	-4.3	–	–	–	–
O=C1NC(c2ccccc2)=C(c2nc3ccccc3s2)C(c2ccccc2)N1 (stereo unspecified)	–	–	–	-3.65	–	·
CC(C)CN(C(=O)COC(=O)c1cc2c(s1)CCC2)C1CCS(=O)(=O)C1 (stereo unspecified)	–	–	–	–	–	–
CCCCCCc1cc2cc(-c3nnc(-c4ccccc4OC)o3)c(=O)oc2cc1O	–	-4.25	–	-3.1	–	–
O=C(CSCC(=O)N1CCCCC1)Nc1nc(-c2ccc(Cl)s2)cs1	–	-5.18	–	·	83.6	–
O=C(O)CC(CCc1ccccc1)OC1OC(CO)C(O)C(O)C1O (stereo unspecified)	·	–	·	·	·	·
N#Cc1nc(COc2ccc(Cl)cc2)oc1N1CCN(Cc2ccccc2)CC1	4.8	–	–	–	–	·
CCN(CC(=O)NC(C)C)C(=O)c1ccc(S(=O)(=O)N(C)c2ccccc2OC)cc1	–	–	–	–	–	–
Cc1cc(C)nc(N2CCC(C(=O)Nc3ccc(Oc4ccccc4)cc3)CC2)n1	–	–	–	–	–	–
Cc1cccc(C(=O)NCc2nnc(SCC(=O)NC(C)c3ccccc3)n2C)c1 (stereo unspecified)	–	·	·	·	·	·
Cc1ccc2[nH]cc(CCNC(=O)c3cccnc3)c2c1	–	–	–	–	–	–
COc1ccc2c(c1)CCc1sc(NC(=O)c3ccco3)nc1-2	–	–	–	·	–	–
O=C(N/N=C/c1ccccc1F)c1ccc(COc2ccccc2Cl)o1	–	·	·	–	·	·
CCn1c(SCC(=O)NC(C)(C)C)nnc1-c1ccoc1C	–	–	·	–	·	–
CCCCc1ccc(C2C(C#N)=C(N)SC(N)=C2C#N)s1	–	–	–	·	100	–
COc1ccc(C2=NOC(C(=O)NCc3ccccc3)C2)cc1 (stereo unspecified)	–	·	–	–	–	–
O=C(Nc1ccccc1)C1Cc2ccccc2CN1C(=O)c1ccco1 (stereo unspecified)	–	–	–	–	–	·
Cc1nc(-c2ccc(NC(=O)C3CCCCC3)cc2)cs1	–	–	–	–	–	·
CCc1nc(Nc2ccncc2)c2oc3ccccc3c2n1	–	–	–	–	–	–
CCOC(=O)c1cc2n(c1/N=C/N(C)C)-c1ccccc1C2=O	–	-3.9	–	–	–	–
Cc1noc(C)c1CSc1nc2ccccc2n1CCc1ccccc1	–	-4.14	–	–	–	–
COc1ccc(N2CCN(c3cc(=O)n(Cc4ccc(F)cc4)c(=O)[nH]3)CC2)cc1	–	-4.93	–	·	–	–
CSc1cccc(NC(=O)CN(c2cccc(C)c2)S(C)(=O)=O)c1	–	-4.3	–	–	–	–
SMILES	MRP-1 activ	Cav3 T inh	CD11b adhes enh	PTK2B oligo ant	Mac1 fbg inh	MRP resist rev
O=C(N/N=C/c1ccc(-c2ccc([N+](=O)[O-])cc2)o1)C(O)c1ccccc1 (stereo unspecified)	5.5	·	–	·	–	·
CC(=O)N1c2ccc(Cl)cc2C2C=CCC2C1c1cccc2ccccc12 (stereo unspecified)	–	·	·	·	·	·
Cc1ccc(NC(=S)NC(NC(=O)c2ccccc2C)C(Cl)(Cl)Cl)c(C)c1 (stereo unspecified)	–	-7.11	·	–	·	·
CCC(c1nnnn1Cc1cccs1)N1CCN(c2nc3ccccc3s2)CC1 (stereo unspecified)	–	–	–	–	–	–
COc1ccccc1/C=C1\S/C(=N/NC(=O)c2cccc(Br)c2)NC1=O	–	-4.2	–	–	–	·
Cc1ccc(S(=O)(=O)NC(CC(=O)n2nc(C)cc2C)c2ccccc2)cc1 (stereo unspecified)	–	-6.3	–	–	–	·
